The text below walks through data of PubChem BioAssay AID463173 (ICCB-Longwood Screening Facility, Harvard Medical School, 2010).

Each structure is given as a SMILES string. Among all 52,000 compounds or so, about 4,300 (8.3%) were called active. Many of the other results were omitted from the sample, so actives are more common in it than they were. Unmarked numbers belong to inactive results. No stated cut-off is given here; in the data, active means survival mostly below about 52% (no sharp cut-off); inactive means mostly above about 56%.

The assay relates to DeltatarO mutant. Kind of assay: growth inhibition of S. aureus wild type versus tarO mutant, primary screen, teichoic acid synthesis inhibitors, RN4220, OD600 (AID 463173). The conditions noted are these: OD600, 18 h, stronger effect = lower value, screened at 18.75 µg/mL (by protocol).
`NNc1nc(N2CCOCC2)nc(N2CCOCC2)n1`: the survival is 76%.

In the case of `Cc1ccc2c(CN3CCN(C(=O)c4ccc(F)cc4)CC3)cc(=O)oc2c1`, the survival is 33% (active).

Turning to `CC(C)CN1CCc2nc(N3CCN(c4ncccn4)CC3)ncc2C1`, the survival is 72%. Consider `O=C(NCc1ccccc1)C(c1ccco1)N(C(=O)c1csnn1)c1ccccc1` (configuration not stated), for which the survival was 81%. For `CCc1nn(CC(=O)NCc2ccco2)c(=O)c2cc3cc(F)ccc3n12`, the survival was 104%. With `Cc1ccccc1Cn1c(CCCNC(=O)C2CCCCC2)nc2ccccc21`, the survival was 90%. In the case of `CCOc1ccc(OCC)c(NC(=O)C2CCN(S(=O)(=O)c3ccc(Br)s3)CC2)c1` it was 80%; in that of `O=C1/C(=C/c2ccccc2O)CC/C1=C\c1ccccc1O`, 55% (active). In the case of `COc1cccc(CC(=O)Nc2ccc3nc(N4CCC(C)CC4)cc(C)c3c2)c1` it was 49%. In the case of `COc1ccc(-c2nc(S(=O)(=O)c3ccccc3)c(N3CCC(C)CC3)o2)cc1` it was 74%; in that of `Cc1ccc2onc(CC(=O)N3CCN(c4ccccc4F)CC3)c2c1`, 71%; in that of `CC(C)c1ccc(C(=O)Nc2ccc(-c3nc4ccccc4s3)c(Cl)c2)cc1`, 216%.

For the compound `CC(C)(C)c1ccc(CSC2=Nc3ccccc3C3=NC(CC(=O)NCc4cccs4)C(=O)N23)cc1` (configuration not stated), the survival was 68%. In the case of `CCOc1ccc(NC(=O)Cn2cc(S(=O)(=O)c3ccc(C)cc3)c(=O)c3cc(F)ccc32)cc1` it was 74%; in that of `N#C/C(=C/c1ccc(-c2cc(C(=O)O)ccc2Cl)o1)C(=O)NCCc1c[nH]c2ccccc12`, 12% (active); in that of `CCc1ccc(NC(=O)Cn2ccn(-c3ccc(OC)cc3)c(=O)c2=O)cc1`, 67%. In the case of `COc1ccc(N2CCN(C(=O)CNS(=O)(=O)c3ccc(Br)s3)CC2)cc1` it was 32% (active); in that of `COc1cccc(NC2=CC(c3ccc(C(C)C)cc3)N(c3cccc(OC)c3)C2=O)c1` (configuration not stated), 73%. `CCc1c(C)sc2c1CCN(C(=O)Nc1cc(C)cc(C)c1)C2c1ccccc1` (configuration not stated): the survival was 55%. In the case of `CCc1ccc(-n2c(CCC(=O)O)ccc2-c2cccs2)cc1` it was 52%; in that of `Cn1c(C(=O)N2CCc3ccccc32)cc2sccc21`, 91%. In the case of `CCOc1ccc(N(CC)C(=O)CCc2nc(-c3ccccc3F)no2)cc1` it was 46%. Regarding `Cc1nn(-c2ccc(N3CCCC3)nn2)c(C)c1CCC(=O)Nc1ccc(F)c(Cl)c1`, the survival was 68%.

As for `CCN(C(=O)c1cn(CC)c(=O)c2cc(OC)c(OC)cc12)c1ccc(C)c(C)c1`, the survival was 169%.

With `COc1ccc(CNC(=O)C(=O)Nc2c3c(nn2-c2ccccc2)CSC3)cc1`, the survival was 86%. Consider `COc1ccc2c(CNCCc3cccs3)c(C(=O)O)n(Cc3ccccc3C)c2c1`, for which the survival was 94%.

`COC(=O)c1ccc(NC(=O)N2CCC(CN3CCc4ccccc4C3)CC2)cc1`: the survival was 6% (active).

Consider `Cc1ccc(N(C(=O)Cn2nnc(-c3ccc(C)o3)n2)C(C(=O)NC2CCCCC2)c2ccc(F)cc2)c(C)c1` (configuration not stated), for which the survival was 66%. In the case of `COc1ccccc1N1CCN(C(=O)c2cc(-c3ccccc3O)on2)CC1`, the survival is 61%. In the case of `CN(Cc1ccccc1)S(=O)(=O)c1ccc(F)c(C(=O)Nc2ccccc2C(F)(F)F)c1` it was -5% (active); in that of `Cc1c(Cl)ccc2sc(N3CCN(C(=O)CCS(=O)(=O)c4ccc(F)cc4)CC3)nc12`, 0% (active). In the case of `Cc1ccc(N2CCN(S(=O)(=O)c3ccc4[nH]c5c(c4c3)CCCCC5)CC2)c(C)c1` it was 102%. In the case of `O=C(CSc1cn(CC(=O)N2CCCC2)c2ccccc12)Nc1cc(C(F)(F)F)ccc1Cl` it was 52%; in that of `Cc1ccccc1NC(=O)c1c(NC(=O)C(F)(F)F)sc2c1CCCCC2`, -3% (active); in that of `CCOC(=O)C1CCN(C(c2ccc(OCC)cc2)c2c(O)cc(C)n(CCOC)c2=O)CC1` (configuration not stated), 67%.

As for `Cc1cccc(NC(=O)c2cnn(-c3ccccc3)c2-n2cccc2)c1C`, the survival is 77%.

As for `CCOc1ccc(-n2c(SCC(=O)Nc3ccc(CC)cc3)nc3c(oc4ccccc43)c2=O)cc1`, the survival is 71%. In the case of `CCc1ccccc1NC(=O)CN(Cc1ccccc1)S(=O)(=O)c1ccc2nc(C)sc2c1` it was 102%. In the case of `CCOC(=O)N1CCc2c(sc(NCc3sccc3C)c2C(=O)Nc2ccccc2OCC)C1` it was 94%. In the case of `O=C1c2ccccc2-c2nc3ccccc3c(=O)n21` it was 106%; in that of `CC1CCc2sc3ncnc(NCCCN(C)C)c3c2C1` (configuration not stated), 117%; in that of `Cc1cccc(NC(=O)c2ccc(F)c(S(=O)(=O)N3CCC4(CC3)OCCO4)c2)c1`, 72%.

Regarding `OCc1nc2ccccc2n1Cc1c(F)cccc1Cl`, the survival is 99%. In the case of `O=C(NCc1noc2ccccc12)N1CCN(c2ccccc2F)CC1` it was 40%; in that of `CC(C)c1ccc(C(=O)Nc2cccc3cccnc23)cc1`, -1% (active); in that of `Cc1c(C(=O)Nc2ccccc2Cl)sc2ncnc(N(C)C3CCCCC3)c12`, 92%. In the case of `Cc1cc2c(cc1S(=O)(=O)NCc1ccccc1Cl)OCCN2C` it was 106%.

As for `COc1ccc(CCNC(=O)c2cn(C)c3ccc(S(=O)(=O)N(C)C)cc3c2=O)cc1OC`, the survival was 84%. On to `COc1ccc(NC(=O)CCNS(=O)(=O)c2cccc3nonc23)cc1`, for which the survival was 50% (active). In the case of `C#CCSc1nc(-c2ccccc2)cc(-c2ccccc2)c1C#N` it was 40% (active). In the case of `Cc1cc(C)cc(OC(C)C(=O)Nc2nonc2-c2ccc(Br)cc2)c1` (configuration not stated) it was 14% (active); in that of `CCc1nn(Cc2cc(C)ccc2C)c(=O)c2cc3cc(C)ccc3n12`, 95%; in that of `Cc1oc(-c2cccc(Cl)c2)nc1CS(=O)(=O)CC(=O)NCc1ccccc1Cl`, 49%. In the case of `O=c1c(S(=O)(=O)c2ccccc2)cn(Cc2ccc(F)cc2)c2cc(N3CCCCC3)c(F)cc12` it was 80%; in that of `Cc1ccc(Cn2c(SCc3ccc(C(=O)N4CCCCCC4)cc3)nc3ccncc32)cc1`, 71%; in that of `CCc1ccc2oc(-c3ccc(NC(=O)c4ccc(OC)c(Br)c4)cc3)nc2c1`, 60%. For the compound `CN(C)c1ccc(CN(CC2CCCO2)C(=O)COc2ccc(Cl)cc2)cc1` (configuration not stated), the survival was 59%.

`COc1cc(C(=O)NC(c2ccc(Cl)cc2)c2cc(Cl)c3cccnc3c2O)cc(OC)c1OC` (configuration not stated): the survival was 85%. For `COC(=O)c1ccc(C(=O)OC)c(NC(=O)c2c(-c3ccccc3)c(-c3ccccc3)nn(C)c2=O)c1`, the survival is 60%.

With `Cc1ccc2onc(CNC(=O)NCc3cccc(Cl)c3)c2c1`, the survival is 72%. Turning to `CC(C)(C)c1ccc(C(=O)NCC(c2cccnc2)N2CCc3ccccc3C2)cc1` (configuration not stated), the survival is 98%. For the compound `Cc1ccc2cc(CN(Cc3ccccc3)C(=O)C3CC3)c3nnnn3c2c1`, the survival is 100%. `CC(C)(C)NSc1nc2ccccc2s1`: the survival was 58% (active). In the case of `Cc1cc(S(=O)(=O)N2CCN(Cc3noc(CCC(=O)N4CCCCC4)n3)CC2)ccc1F` it was 89%; in that of `CC(C)n1cc2c(c1-c1ccccc1Cl)c(=O)n(C)c(=O)n2C`, 89%; in that of `COc1ccc2c(c1)c(=O)c(C(=O)c1ccc(C)c(C)c1)cn2CC(=O)Nc1ccc2c(c1)OCCO2`, 76%. As to `CCC(=O)N1CCc2cc(S(=O)(=O)CCC(=O)Nc3ccc(OC(F)(F)F)cc3)ccc21`, the survival is 83%. In the case of `CCn1c(=O)c2cc(C(=O)NCCc3ccc(Cl)cc3)sc2c2ccccc21` it was 76%; in that of `O=C(NC1CCCCC1)c1cccs1`, 107%; in that of `O=S(=O)(NCC(c1cccs1)S(=O)(=O)c1ccccc1)c1ccc(F)cc1` (configuration not stated), 46% (active). For the compound `Cc1ccc(-n2c(SCC(=O)NC(C)(C)C)nc(O)cc2=O)cc1`, the survival is 107%. In the case of `O=C(COc1ccccc1Cl)NCC1(N2CCOCC2)CCCCC1` it was 106%; in that of `CC(=O)c1cccc(NC(=O)CCS(=O)(=O)c2ccc(Br)s2)c1`, 43% (active); in that of `COc1cc(-c2nc3cccc(C)n3c2Nc2ccc3c(c2)OCCO3)ccc1O`, 76%.

Consider `CCc1ccc(CSc2nc(-c3ccc(OC)cc3)nc3c2Cc2c(CO)cnc(C)c2O3)cc1`, for which the survival was 72%.

Take `CC(=O)Nc1nonc1-c1nnc(SCC(=O)Nc2ccccc2Cl)n1C`: the survival is 50%.

For `O=S(=O)(c1ccc2nc(Nc3cccc(F)c3)ccc2c1)N1CCCC1`, the survival is 72%.

For `CCOc1ccc(-c2nonc2NC(=O)c2oc3ccc(Cl)cc3c2C)cc1`, the survival was 64%. `COc1ccc(Cl)cc1NC(=O)Cn1c(=O)c(-c2ccccc2NC(C)=O)nc2ccccc21`: the survival was 103%. Turning to `CC1CCC(NC(=O)c2ccc3c(c2)N(Cc2ccccc2)C(=O)c2ccccc2S3=O)CC1` (configuration not stated), the survival was 104%. In the case of `COc1ccc(CCNC(=O)CSc2nc3nc(C)c(Cc4ccc(C)cc4)c(C)n3n2)cc1OC` it was 55%; in that of `Cn1ccc2cc(S(=O)(=O)N3CCCN(C(=O)Nc4ccccc4Br)CC3)ccc21`, 67%. In the case of `O=C(CSc1c2c(nc3ccc(Cl)cc13)CCCC2)N1CCCCC1` it was 22% (active); in that of `Cc1nnc2c(N3CCN(c4ccccc4)CC3)nc3ccc(C(=O)c4ccccc4)cc3n12`, 80%; in that of `CCOc1ccc(C(=O)Nc2cccc(-c3nc4cc(Cl)cc(Cl)c4o3)c2)cc1`, 84%. In the case of `Cc1ccc(C(=O)c2sc(Nc3ccccc3F)c(S(=O)(=O)c3ccccc3)c2N)c(C)c1`, the survival is 74%. `CCN(CCCNC(=O)c1cc2c(=O)n(C)c3ccccc3c2s1)c1ccccc1`: the survival is 57%. In the case of `N#CC1=C(N)Oc2c(c(=O)oc3ccccc23)C1` it was 31% (active); in that of `CCCOc1ccc(C2c3c(-c4ccccc4O)n[nH]c3C(=O)N2Cc2ccncc2)cc1OCC` (configuration not stated), 90%; in that of `O=c1ccc2cc(S(=O)(=O)Nc3ccc(F)c(Cl)c3)ccc2[nH]1`, 89%. In the case of `COc1ccc(CCNC(=O)c2ccc3c(c2)nc2n3CCCCC2)cc1OC` it was 75%. In the case of `CCOc1ccc(C(=O)NCc2ccc3c(c2)CCN3C(=O)c2ccccc2)cc1` it was -2% (active).
